Source: the supplement of paper PMC10338343
± gives the standard deviation.

System: MILI (PIWIL2) piRISC loaded with L1MC piRNA (26 nt)
Assay: pre-steady-state target cleavage rate (min^-1); guide: L1MC piRNA 5'p-UAACUAAAUACUAUGCAAGCUGUAGG; MIWI and MILI are mouse PIWI proteins and EfPiwi is from a freshwater sponge; tags in brackets are library labels; higher = faster piRNA-guided slicing of the target
Summary of the method: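 Sequencing of uncleaved targets, normalised to depth and to weakly complementary targets, was the readout of this Cleave-'n-Seq assay. A transcribed, DNA-blocked target RNA library (0.1 nM) was mixed with 1 nM active affinity-purified piRISC carrying one synthetic guide, with or without 500 nM GTSF1 partner protein, in HEPES–potassium acetate buffer at 33 °C for 0–8 or 0–960 min. Three trials were pooled, k3 was capped at 0.0001 min^-1, and a burst-and-steady-state fit gave the pre-steady-state cleavage rate.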

[1] = auxiliary factor: 500 nM mouse GTSF1
[2] = auxiliary factor: none (no GTSF1)

Row | Sequence | pre-steady-state target cleavage rate [1] | pre-steady-state target cleavage rate [2]
1 | UCCUGGAACAGCUUGGAUAGUAUUUACUUA | 0.0413 ± 0.012 | 
2 | UCCUGGAUGUCGAACCAUACGUAUUUAGUUA |  | < 0.0001
3 | UCCUGGUACAGCUUGCAAAGAAUUUAGUUA | 0.00951 ± 0.0059 | 
4 | UCCUGGAUGUCGUUGCAUAGUAUUUAGGUUA | 0.152 ± 0.033 | 
5 | UCCUGGUACACCUUGCAUAGUAUUUUCAAA | 0.0291 ± 0.016 | 
6 | UCCUCCUACAGCUUGCAUAGUAAUUAGUAA | 0.141 ± 0.021 | 
7 | UCCUGGAUGUCCUUGCAUAAUAUUUAGUUA | 0.0892 ± 0.015 | 
8 | UCCUGGUACAGCUUGCAUAGUAUAAACAAA | 0.0195 ± 0.0074 | 
9 | UCCUCCAACAGCUUGCAUAGUAUUUUCAAA | 0.0817 ± 0.015 | 
10 | UCCUGGAUGUGCUUGCAUAGUAAAUAGUAA | 0.0121 ± 0.0056 | 
11 | UCCUGGAUGUCGAUCCAUAGAAUUUAGUUA |  | < 0.0001
12 | UCCUGGUACAGCUUGCAUAGUAAAUAGUAA | 0.151 ± 0.045 | 
13 | UCCUCCUACAGCUUGCAUAUGUAUUUAGUUA | 0.0106 ± 0.0057 | 
14 | UCCUGGAUGUCGAUCAUAGUAUUUAGUUA | 0.017 ± 0.006 | 
15 | UCCUGGAUCAGCUUGCAUAGUUUUUAGAAA | 0.0202 ± 0.0088 | 
16 | UCCUCCUACAGGAAGCAUAGUAUUUACAAA | 0.0698 ± 0.014 | 
17 | UCCUGGAUCAGCUUGCAUAGUAUUAUCUAA | 0.0859 ± 0.021 | 
18 | UCCUGGUACAGCUUGCAUAGUAUGUAGUUA | 0.03 ± 0.011 | 
19 | UCCUGGAACAGCUUGCAUAGUAAUAAGUUA | 0.103 ± 0.018 | 
20 | UCCUCGUACAGCUUGCAUAGUAUUUACUUA | 0.0971 ± 0.015 | 
21 | UCCUGGAUGUCGAAGCUUAGUAUUUUGUUA |  | < 0.0001
22 | UCCUGGAUGUCCUUGCUUAGUAUUUAGAUA | 0.0358 ± 0.0092 | 
23 | UCCUGGAUCAGCAAGCAUAGUAUUUUCAAA | 0.024 ± 0.0074 | 
24 | UCCUGGAUGUCGAACCAUAGAAAUUAGUUA | < 0.0001 | 

Row | Sequence | pre-steady-state target cleavage rate [1] | pre-steady-state target cleavage rate [2]
25 | UCCUGGAUGUGCUUGCAUACUAAUUAGUUA | 0.00944 ± 0.0038 | 
26 | UCCUGGAUGUCGAACGUAAGUAAUUAGAUA | < 0.0001 | 
27 | UCCUGGUACAGCUUGCAUAGUAUUUUCAUA | 0.0352 ± 0.014 | 
28 | UCCUGGAUGUCGAAGCAUAGUACUUAGUUA | 0.00746 ± 0.0031 | 
29 | UCCUGGAUCAGCUUGCAUAGUAUUAAGAUA | 0.0716 ± 0.025 | 
30 | UCCUGGAACAGCUUGCUUAGUAUUUAGAAA | 0.142 ± 0.029 | 
31 | UCCUGGAUCAGCUUGCAAUCUAUUUAGUAA | 0.0108 ± 0.0043 | 
32 | UCCUGGAUGUGCUUGCUUAGAAUUUAGUUA | 0.00417 ± 0.0032 | 
33 | UCCUGGAUGAGCUUGCAUAGUAUAUACAAA | 0.00992 ± 0.0056 | 
34 | UCCUGCUACAGCUUGCUAUGUAUUUAGUAA | 0.0455 ± 0.019 | 
35 | UCCUGGAACAGCUUGCAUAGUUUUUAGAUA | 0.0168 ± 0.0068 | 
36 | UCCUGGUACUGCUUGCAUAGUAUUAAGUUA | 0.15 ± 0.035 | 
37 | UCCUGGAUGUCGAUGCAUUGUAAUUAGUUA |  | < 0.0001
38 | UCCUGGAUGUCGAACGUAAGUAAUUUGUUA |  | < 0.0001
39 | UCCUGGAUGUGCUUGCUUAGUAUUUUGUUA | 0.0645 ± 0.017 | 
40 | UCCUGGAUGAGCUUGCAUAGUUUUAAGUUA | 0.0195 ± 0.0084 | 
41 | UCCUCCUACAGCUACGAUAGUAUUUAGAAA | 0.13 ± 0.029 | 
42 | UCCUGGAUGACCUUGCAUAGUUUUUAGUUA | 0.0191 ± 0.0076 | 
43 | UCCUCCUACAGCUUGGUAAGUAUUUAGAAA | 0.0543 ± 0.013 | 
44 | UCCUGGAUGUCCUUGCAUAGUAUAUAGAUA | 0.0132 ± 0.0063 | 
45 | UCCUGGAACAGGUUGCAUAGUAUUUUCAAA | 0.0435 ± 0.012 | 
46 | UCCUGGAUGUCCUUGCAUAGUAUUUCGUUA | 0.0489 ± 0.017 | 
47 | UCCUGCUACAGCUUGCAUAGUAUAUACUUA | 0.0361 ± 0.011 | 
48 | UCCUGCUACAGCAACCAUAGUAUUUAGAAA | 0.102 ± 0.03 | 

Row | Sequence | pre-steady-state target cleavage rate [1] | pre-steady-state target cleavage rate [2]
49 | UCCUGCUACAGCUUCCAUAGUUUUUAGUUA | 0.0226 ± 0.01 | 
50 | UCCUGGAUCAGCUUGCAUAGAUAUUAGUUA | 0.00566 ± 0.0036 | 
51 | UCCUGGAUGUCGAACGUAUGUAUUUAGUAA |  | < 0.0001
52 | UCCUGGAUGUCGAAGCAUGUAUUUAGUUA |  | < 0.0001
53 | UCCUGGAUGUCGUAGCAUAGUAUUUAGAUA | 0.0132 ± 0.0048 | 
54 | UCCUGGAUCACCUUGCAUAGUAUUUACUUA | 0.0587 ± 0.017 | 
55 | UCCUGGAUGUCGUACGAUAGUAUUUAGUUA |  | < 0.0001
56 | UCCUGGAUGACCUUGCAUAGUAAUUAGUUA | 0.131 ± 0.027 | 
57 | UCCUGGAUGUCGAACCAUACAAUUUAGUUA |  | < 0.0001
58 | UCCUGGAUGUCGAACGUUAGUAUUUAGUA | < 0.0001 | 
59 | UCCUGGAUGAGCUUGCAUAGUAUUUAGGUA | 0.166 ± 0.04 | 
60 | UCCUGGAUGAGCUUGCAUGUAUUUAGUUA | 0.0097 ± 0.004 | 
61 | UCCUGGAUCAGCUUGCAUAGAUUUUAGUAA | 0.0227 ± 0.0073 | 
62 | UCCUGGAUGACCUUCCAUAGUAUUUAGUUA | 0.024 ± 0.0096 | 
63 | UCCUGGAACAGCUUGCAUAGUUUUAAGUUA | 0.0465 ± 0.009 | 
64 | UCCUGGUACAGCUUGCAUAGUAUUUUGUAA | 0.03 ± 0.0099 | 
65 | UCCUGGAUGUCGAACAAUAGUAUUUAGUUA |  | < 0.0001
66 | UCCUGGAUGUGCUUGCUUAGUAUUUACUUA | 0.0644 ± 0.015 | 
67 | UCCUGGUACAGCUUGCUAAGUAUUUACAAA | 0.0119 ± 0.0056 | 
68 | UCCUGGAUCAGCAACCAUAGUAUUUACAAA |  | < 0.0001
69 | UCCUGGAACAGCUUGCAUACUAUUUACAAA | 0.0166 ± 0.0064 | 
70 | UCCUGCUACACCUUGCAUAGUAUUUACAAA | 0.144 ± 0.039 | 
71 | UCCUGGAUGUGCUUGCAUAGUAUGUAGUUA | 0.134 ± 0.026 | 
72 | UCCUGGAUGUCCUUGCAUAGUAUUUACUUA | 0.0499 ± 0.013 | 

Row | Sequence | pre-steady-state target cleavage rate [1] | pre-steady-state target cleavage rate [2]
73 | UCCUGGAACAGCUUGCAUAGUAUUAUCUAA | 0.0368 ± 0.012 | 
74 | UCCUGGAUGUCGAACGUAAGUUUUAGUUA |  | < 0.0001
75 | UCCUGGUACAGCUUGCAUUGUAUUUACAAA | 0.0165 ± 0.0077 | 
76 | UCCUGGAUCAGCUUGCAUUCUAUUUACAAA |  | < 0.0001
77 | UCCUGCUACAGCUUGCAAUCUAUUUACAAA | 0.00954 ± 0.0044 | 
78 | UCCUGGAACAGCUUGCAUUGUAUUUACAAA | 0.00788 ± 0.0043 | 
79 | UCCUGGAUGAGCUUGCAUAGUAUUAUCAAA | 0.00461 ± 0.0034 | 
80 | UCCUGGAUGUCGAACGAUAGUAUAAUGUUA |  | < 0.0001
81 | UCCUGGAUGUCCAUGCAUAGUAUUUAGAUA | 0.0163 ± 0.0062 | 
82 | UCCUGGAACAGCUUGCAUAUAUUUAGUUA | 0.0331 ± 0.0059 | 
83 | UCCUCCUACAGCUUGCAUCAGUAUUUAGUUA | 0.0234 ± 0.0093 | 
84 | UCCUGGAUCAGCUUGCAUAGUAUUAUCAAA | 0.0975 ± 0.021 | 
85 | UCCUGGAUGAGCUUCGAUAGUAUUUAGUUA | 0.108 ± 0.013 | 
86 | UCCUGGAUGAGCUUGCUAUCAUAAAUCAAA [g15:g21:cont:t1A] |  | < 0.0001
87 | UCCUGGAUGUCGUAGCAUAGUAUUUAGUAA | 0.0538 ± 0.01 | 
88 | UCCUGGAUGUGCUUGCAUACUAUUUUGUUA | 0.00854 ± 0.0058 | 
89 | UCCUGGAACAGCUUGCAAAGUAUUUACUUA | 0.122 ± 0.027 | 
90 | UCCUGGAUGUCGAACGUAUGUAUUUCGUUA |  | < 0.0001
91 | UCCUGCUACAGCUUGCAUAGUUAUUACAAA | 0.00534 ± 0.0038 | 
92 | UCCUCCUACAGCUUCGUUAGUAUUUAGAAA | 0.0202 ± 0.0065 | 
93 | UCCUGGAUGAGCUUCCAUUGUAUUUAGUUA | 0.0518 ± 0.016 | 
94 | UCCUGGAACAGCUUGCAUACUAUUUAGAUA | 0.013 ± 0.0053 | 
95 | UCCUCCUACAGCAUGCAUAGUAUUUUCAAA | 0.138 ± 0.03 | 
96 | UCCUGGUACAGCUUGCAUAGUAUAAUGAAA | 0.0203 ± 0.0077 | 

Row | Sequence | pre-steady-state target cleavage rate [1] | pre-steady-state target cleavage rate [2]
97 | UCCUGGAUGUCGAACGUAAGUAUUUAGUUC [g2:g12:cont:t1C] |  | < 0.0001
98 | UCCUCCUACAGCUUGCAUAGAUAUUAGAAA | 0.00453 ± 0.0044 | 
99 | UCCUCCUACAGCUUGCAUUCUAUUUAGAAA | 0.0122 ± 0.0056 | 
100 | UCCUGGAUGUCGUUGGAUAGUAUUUAGUUA | 0.0108 ± 0.0042 | 
101 | UCCUGGAUGUCCUUGCUUAGUAUUUACUUA | 0.0556 ± 0.015 | 
102 | UCCUCCUACAGCUUCCAUAGUUUUUAGUUA | 0.0195 ± 0.0081 | 
103 | UCCUGGAUGUCGAACCAUAGUUUUUUGUUA | < 0.0001 | 
104 | UCCUGGAUGUCGAACCAUAGUAUUUAGUGUA |  | < 0.0001
105 | UCCUGGAUGAGCUACCAUAGUAUUUAGUAA | 0.1 ± 0.018 | 
106 | UCCUGGAUGUCGAACGAAUCUAUUUAGUUA |  | < 0.0001
107 | UCCUGCUACUCGUUGCAUAGUAUUUAGAAA | 0.179 ± 0.032 | 
108 | UCCUGGUACAGCUUCGAUAGUAUUUAGAAA | 0.0453 ± 0.014 | 
109 | UCCUGGAUGAGCUUGCAUACAUUUUAGUUA |  | 0.00358 ± 0.0026
110 | UCCUGGAUGUCGAACGUUAGUAUUUAGUAA |  | < 0.0001
111 | UCCUGGAUGUCGUUGCAUAGUAUUAAGUAA | 0.0273 ± 0.012 | 
112 | UCCUGCUACAGCUUGCUAAGUAUUUAGUAA | 0.0923 ± 0.022 | 
113 | UCCUGGAUGUCGAACCAUAGUAUUGAGUUA |  | < 0.0001
114 | UCCUGGAUGAGCUUGCAUAGAAAUUAGUUA | 0.0228 ± 0.0075 | 
115 | UCCUGGAUGUCGAUGCAAUAGUAUUUAGUUA | 0.00497 ± 0.0023 | 
116 | UCCUGGAUGUCGAAGCAUAGUAUUUAUUUA | 0.0073 ± 0.0034 | 
117 | UCCUGGAUGUCGUUGCAUAGUUUUAAGUUA |  | 0.0042 ± 0.0022
118 | UCCUGGAAGAGCUUGCAUAGUAUUUACUUA | 0.0737 ± 0.02 | 
119 | UCCUGGAUCAGCUUGCAUAUGUAUUUAGUUA | 0.00465 ± 0.0046 | 
120 | UCCUGGUACAGCUUGCAUACAUUUUAGUUA |  | 0.00408 ± 0.0037
